Assay outcomes: PubChem BioAssay, National Center for Advancing Translational Sciences (NCATS)
Nrf2 inh – Nrf2 pathway inhibition. Potency, µM (doses to about 46 µM), usual class: inhibitors. hit rate 2.1% among 360,000. A549 ARE-Fluc reporter, luciferase luminescence, 18-24 h; note: nearly all actives have a fitted effect of over 60% in size
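A549 ARE_Fluc cells (5000/well, 5% FBS OPTI-MEM) pre-incubated 2 h, then treated with compounds 18-24 h at 37C/5% CO2 in concentration-response. CellTiter-Fluor viability read first; BugLite luciferase luminescence after 15 min at room temperature gives Nrf2 activity.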
S2 tox – reduces viability in counter-screen for ATXN expression inhibitors; hit rate 0.49% among 400,000; Potency, µM (titrated, usually from 56.7 µM), most hits filed as cytotoxic; S2 cells (HEK-293 line with an ATXN2-luciferase reporter) viability, CellTiter-Fluor protease fluorescence, 24 h; note: nearly all actives have a fitted effect of over 40% in size
TGFb inhibitor – TGF-b pathway inhibition | HepG2 CAGA-GFP TGF-b/SMAD3 reporter, GFP fluorescence, 18 h; TGF-beta stimulated, 500 pg/mL final | Potency, µM (doses to about 46.1 µM), hits mostly inhibitors | hit rate 1.2% among 410,000; note: nearly all actives have a fitted effect of over 65% in size
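Read-out: total well GFP (ex488/em500-530) summed from mean per-cell fluorescence. Cells: HEPG2 CAGA-GFP, 1% FBS DMEM, 18 h at 37 degrees C with 500 pg/mL final TGF-beta. Unstimulated wells served as the full-inhibition control; stimulated DMSO wells = 0%.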
ATXN2 expr inh – ATXN2 expression inhibition | HEK-293 ATXN2-luciferase reporter, luminescence, 24 h | AID 1745845 | Potency, µM (series often up to 57 µM), usual class: inhibitors | hit rate 0.72% among 360,000; note: nearly all actives have a fitted effect of over 55% in size
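qHTS (up to 57 uM final) was run with 24 h compound exposure of reporter cells at 37 °C. Each well was multiplexed: SteadyGlo luminescence measured ATXN2-luciferase expression after a fluorogenic Gly-Phe-AFC viability readout (25 uM final).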
A549 tox-1 – kills or reduces viability of A549 cells in Nrf2 counter-screen | A549 ARE-Fluc cells, CellTiter-Fluor viability, 18-24 h | Potency, µM (top dose mostly 46 µM), most hits filed as inhibitors | hit rate 0.16% among 390,000 | AID 504648
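A549 ARE_Fluc cells in 5% FBS OPTI-MEM were exposed to compounds in concentration-response for 18-24 h at 37 deg C. Viability was read by CellTiter-Fluor fluorescence (Ex 405/Em 525) after 30 min, before the luciferase read.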
HepG2 tox – kills HepG2 cells in TGF-b inhibitor counter-screen; hit rate 0.76% among 410,000; AID 588856; HepG2 CAGA-GFP viability, ATP luminescence, 18 h; Potency, µM (highest dose often 46.1 µM), usual class: cytotoxic
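CellTiter-Glo luminescence gave cytotoxicity after 18 hours at 37 degrees C. The cells were HepG2 CAGA-GFP in 1% FBS DMEM, stimulated with 500 pg/mL TGF-beta after compound addition. %Activity was normalised to no-cell wells (complete cell-killing) and DMSO (no toxicity), and curves were fitted and classified.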
FLuc counter 3 – firefly luciferase inhibition, Nrf2 hit validation; Potency, µM (doses to about 57.5 µM), usual class: inhibitors; AID 720522; purified firefly luciferase, luminescence inhibition; hit rate 4% among 1,400; shares compounds with Nrf2 inh; note: nearly all actives have a fitted effect of over 65% in size
Target sequence (P08659 whole entry, looked up): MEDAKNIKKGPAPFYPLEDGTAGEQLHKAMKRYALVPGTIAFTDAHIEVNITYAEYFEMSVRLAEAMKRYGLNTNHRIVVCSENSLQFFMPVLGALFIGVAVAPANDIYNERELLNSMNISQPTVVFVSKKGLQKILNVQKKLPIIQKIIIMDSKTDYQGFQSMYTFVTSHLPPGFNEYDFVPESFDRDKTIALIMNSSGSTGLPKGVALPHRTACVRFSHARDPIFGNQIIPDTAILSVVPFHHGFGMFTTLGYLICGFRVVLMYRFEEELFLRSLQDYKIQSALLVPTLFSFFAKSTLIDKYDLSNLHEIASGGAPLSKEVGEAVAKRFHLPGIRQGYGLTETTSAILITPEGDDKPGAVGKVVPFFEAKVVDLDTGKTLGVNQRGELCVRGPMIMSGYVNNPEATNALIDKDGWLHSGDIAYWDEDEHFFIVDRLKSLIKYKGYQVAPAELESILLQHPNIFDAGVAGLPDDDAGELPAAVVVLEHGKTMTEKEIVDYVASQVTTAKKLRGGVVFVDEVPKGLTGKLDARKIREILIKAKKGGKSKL
A549 tox-2 – counter-screen for Nrf2 inhibitors: cytotoxicity in A549 ARE cells. shares compounds with Nrf2 inh. A549 ARE-Fluc cells, cytotoxicity counterscreen. Potency, µM (highest dose often 46.1 µM), actives largely listed as inhibitors. hit rate 2% among 1,400;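 note: cells exposed to compounds for 18 to 24 hours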
Nrf2 ARE inh – reduces Nrf2 ARE reporter signal in A549 cells. hit rate 74% among 1,400. A549 ARE-firefly luciferase reporter, luminescence. Potency, µM (highest dose often 46.1 µM), actives largely listed as inhibitors. shares compounds with Nrf2 inh; note: nearly all actives have a fitted effect of over 65% in size
A number is an active result; i = inactive; ? = inconclusive; nt = no result shown; ! = a repeat was not active; [ ] = another dose, or the depositor's remark. Only some compounds are listed: those with a hit (about 3.8% of all), similar ones and a draw of the others. Calls come from the whole dose curve; as a rule, active = well fitted curve in the direction sought with a large enough effect; inconclusive = small, poorly fitted or top-dose-only effect, or another doubt; inactive = no such curve, though single readings can be large; an effect the other way counts as inactive or inconclusive.

SMILES | Nrf2 inh | S2 tox | TGFb inhibitor | ATXN2 expr inh | A549 tox-1 | HepG2 tox | FLuc counter 3 | A549 tox-2 | Nrf2 ARE inh
COc1ccc(C(=O)NC(c2ccccc2Cl)c2cc(Cl)c3cccnc3c2O)cc1 (stereo not given) | 4.11µM | nt | 10µM | nt | ? | 11.2µM | i | i | 4.61µM
COc1ccccc1C(=O)NCCCNC(=O)c1cccnc1 | 1.84µM | i | i | i | i | i | i | i | i
c1ccc(CC2CCN(c3ncnc4sccc34)CC2)cc1 | 5.17µM | i | ? | ? | i | i | i | i | 3.66µM
O=C(Nc1ccc2oc(=O)ccc2c1)c1ccc(-c2ccccc2[N+](=O)[O-])o1 | ? | i | i | i | i | i | nt | nt | nt
CCCNc1ncnc2onc(C)c12 | i | ? | ? | i | i | i | nt | nt | nt
CCN(CC)S(=O)(=O)c1cc(NC(=O)CNc2cccc(S(=O)(=O)N3CCOCC3)c2)ccc1C | 0.58µM | i | ? | i | i | i | i | i | 3.7µM
O=C(Nc1ccc(F)cc1)c1cc(S(=O)(=O)N2CCCCC2)cs1 | 8.2µM | i | i | i | i | i | i | i | 7.3µM
Cc1oc(-c2ccc(C(=O)NCCc3ccc(Cl)cc3)cc2)nc1CSc1ccccc1 | i | i | i | i | i | i | nt | nt | nt
COCC(C)n1c(-c2ccc3c(c2)NC(=O)CO3)csc1=Nc1ccc(OC(F)F)cc1 (stereo not given) | 10.3µM | i | ? | i | ? | 12.6µM! | i | i | 9.2µM
CC(=O)c1c(C)[nH]c(C(=O)OCC(=O)Nc2ccccc2Cl)c1C | 5.8µM | i | i | i | i | i | i | i | 5.8µM
COc1ccccc1N1CCN(C(=O)C2CCCN(c3ncnc4c3nc3n4CCCCC3)C2)CC1 (stereo not given) | ? | i | i | i | i | i | nt | nt | nt
CN(Cc1ccc(OC(F)F)cc1)C(=O)c1cccc(S(=O)(=O)N2CCN(c3ccccc3)CC2)c1 | 4.6µM | ? | i | i | i | i | i | i | nt
COc1cc2c(cc1OC)C(CNC(=O)C=Cc1ccccc1)C2 (stereo not given) | nt | i | i | nt | nt | i | nt | nt | nt
C[n+]1ccccc1/C=C/c1ccc([N+](=O)[O-])cc1 | 3.66µM | i | i | i | ? | i | i | ? | 7.31µM
CCC(C)(C(=O)NC1CCCCC1)N(C(=O)CC1NC(=O)NC1=O)c1c(C)n(C)n(-c2ccccc2)c1=O (stereo not given) | i | ? | i | i | i | i | nt | nt | nt
Cc1ccccc1-n1ncc2c(SCC(=O)NC3CCCC3)ncnc21 | 8.2µM | i | ? | i | i | i | i | i | 15µM
O=C(c1cnc(N2CCN(c3ccccn3)CC2)c2ccccc12)N1CCN(c2cccc(Cl)c2)CC1 | 5.8µM | ? | i | ? | i | i | i | i | 8.2µM
CCN1CCN(C(c2cccc(OC)c2OC)c2nnnn2Cc2ccco2)CC1 (stereo not given) | i | i | i | i[11.3 µM] | i | i | nt | nt | nt
CCN(CC)C(=O)c1ccc(-c2cccs2)s1 | i | i | i | i | i | i | nt | nt | nt
CCOC(=O)Cc1[nH]nc2c1C(c1cccc(OC)c1OC)C(C#N)=C(N)O2 (stereo not given) | i | i | i | i | i | i | nt | nt | nt
Oc1c(C(Nc2nccs2)c2ccc(C(F)(F)F)cc2)ccc2cccnc12 (stereo not given) | 4.61µM | i | 22.4µM | 12.6µM | i | i | i | i | 5.8µM
Cc1cc(C)c(NC(=S)N(CCc2ccncc2)C(C)C)c(C)c1 | ? | i | i | nt | i | i | nt | nt | nt
CN(C)c1ccc(C(CNS(=O)(=O)c2ccc(Br)cc2)N2CCOCC2)cc1 (stereo not given) | nt | nt | ? | nt | i | i | nt | nt | nt
